From PubChem BioAssay (Tox21) come the findings set out here.

The source made the active and inactive calls. Where a call stands in place of a potency, no number is given. Unless noted, calls come from the whole dose curve.

Chain of KiSS-1 receptor (Homo sapiens) (Q969F8 whole entry, looked up): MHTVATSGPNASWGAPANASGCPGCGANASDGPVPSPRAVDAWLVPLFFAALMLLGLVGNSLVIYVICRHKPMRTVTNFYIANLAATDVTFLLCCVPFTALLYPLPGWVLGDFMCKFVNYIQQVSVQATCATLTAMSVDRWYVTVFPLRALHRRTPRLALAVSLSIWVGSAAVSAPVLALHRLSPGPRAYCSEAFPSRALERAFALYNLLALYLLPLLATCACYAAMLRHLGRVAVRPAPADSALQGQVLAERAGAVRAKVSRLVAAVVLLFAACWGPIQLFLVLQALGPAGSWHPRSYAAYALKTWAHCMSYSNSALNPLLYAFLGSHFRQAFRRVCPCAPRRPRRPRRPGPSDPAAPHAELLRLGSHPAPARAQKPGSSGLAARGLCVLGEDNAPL

For one assay, the target named is KiSS-1 receptor (Homo sapiens) (UniProt Q969F8). Put plainly: Human kisspeptin (KISS1R) small molecule agonists, calcium flux assay in KISS1R-HEK293 cells (AID 1920064; active = well fitted activation curve with a large enough effect in the repeat runs). Conditions: KISS1R-HEK293, calcium flux fluorescence, agonist; series mostly up to 76.8 µM. An outline of the steps:
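HEK293 cells stably expressing human KISS1R were loaded with calcium dye for 1 h at 37 C, then given compound; fluorescence (Ex/Em 480/540) was read kinetically for 3 min. Fifteen concentrations, triplicate.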
For orientation: Calcium flux is commonly read through the fluorescence of an indicator in the cells.
Regarding `CCCCCCCCP(=O)(O)O`, the Potency result is “inactive”.

As for `c1ccc2c(c1)CCNC2`, the Potency entry was “inactive”.

Regarding `C[C@]12Cc3nonc3C[C@@H]1CC[C@@H]1[C@@H]2CC[C@@]2(C)[C@H]1CC[C@]2(C)O`, the Potency result was “inactive”.

As for `Nc1cc(Cl)ccc1Cl`, the Potency entry was “inactive”.

As to `Clc1cccc(N2CCNCC2)c1`, the Potency result is “inactive”.

Turning to `N#Cc1c(Cl)cccc1Cl`, the Potency result is “inactive”.

With `COc1ccc(CN2CCNCC2)c(OC)c1OC`, the Potency result is “inactive”.

With `CC(Cc1ccccc1)N(C)Cc1ccco1` (stereo not given), the Potency result was “inactive”.

Turning to `ClCC(Cl)Cl`, the Potency entry is “inactive”.

On to `CC[C@@H](CO)NC(=O)[C@@H]1C=C2c3cccc4c3c(cn4C)C[C@H]2N(C)C1`, for which the Potency result is “inactive”.

In the case of `CC1NCCOC1c1ccccc1` (stereo not given), the Potency entry is “inactive”.

In the case of `O=C(Cc1ccccc1)OCCc1ccccc1`, the Potency result was “inactive”.

With `O=C(Cl)c1ccc(Cl)cc1`, the Potency result was “inactive”.

Consider `COc1ccc(C(=O)N2CCCC2=O)cc1`, for which the Potency entry was “inactive”.

Regarding `ClCCCN1CCN(c2cccc(Cl)c2)CC1`, the Potency entry was “inactive”.

For `C=CCC1([C@H](C)CCC)C(=O)NC(=O)NC1=O`, the Potency entry is “inactive”.

Take `ClC(Cl)=C(Cl)Cl`: the Potency entry is “inactive”.

As for `CCN(C(C)=O)c1cccc(-c2ccnc3c(C#N)cnn23)c1`, the Potency result was “inactive”.

`CCCN1CCC[C@@H]2Cc3[nH]ncc3C[C@H]21`: the Potency entry was “inactive”.

For `CC#Cc1cc(C)nc(Nc2ccccc2)n1`, the Potency result was “inactive”.

Turning to `BrCCCCBr`, the Potency entry is “inactive”.

Turning to `O=c1[nH]oc2c1CCNC2`, the Potency entry was “inactive”.

In the case of `O=C1OC(CCN2CCCCC2)OC1(c1ccccc1)c1ccccc1` (stereo not given), the Potency result is “inactive”.

With `N[C@@H](Cc1ccc(Oc2cc(I)c(O)c(I)c2)c(I)c1)C(=O)O`, the Potency result is “inactive”.

For `O=S1(=O)OC(c2cc(Br)c(O)c(Br)c2)(c2cc(Br)c(O)c(Br)c2)c2ccccc21`, the Potency result was “inactive”.

In the case of `[Cl][Sn]([Cl])([Cl])[Cl]`, the Potency entry is “inactive”.

Consider `O=[N+]([O-])c1ccc(CCl)cc1`, for which the Potency result was “inactive”.

On to `O=C(CCCN1CCC(n2c(=O)[nH]c3ccccc32)CC1)c1ccc(F)cc1`, for which the Potency entry was “inactive”.

As to `COc1cc(CC#N)cc(OC)c1OC`, the Potency entry was “inactive”.

Regarding `CC(C)NCC(O)c1ccc([N+](=O)[O-])cc1` (stereo not given), the Potency entry is “inactive”.

In the case of `CC(C(O)c1ccccc1)N(C)C/C=C/c1ccccc1` (stereo not given), the Potency result was “inactive”.

With `CC[C@@H](CO)NC(=O)[C@@H]1C=C2c3cccc4[nH]cc(c34)C[C@H]2N(C)C1`, the Potency entry is “inactive”.

Take `CC(Cl)(Cl)Cl`: the Potency result is “inactive”.

`CCOC(=O)CC(=O)CCl`: the Potency result is “inactive”.

Turning to `CNC(C)Cc1ccccc1OC` (stereo not given), the Potency entry is “inactive”.

In the case of `CC(C)NCC(O)c1ccccc1Cl` (stereo not given), the Potency result was “inactive”.

As for `CCN(CC)CCOC(=O)C(C)(c1ccccc1)c1ccccc1`, the Potency entry is “inactive”.

In the case of `ClCc1cccc(Cl)c1`, the Potency result was “inactive”.

As to `CC1=C2C[C@H]3[C@@H](CC=C4C[C@@H](O)CC[C@@]43C)[C@@H]2CC[C@]12O[C@@H]1C[C@H](C)CN[C@H]1[C@H]2C`, the Potency entry is “inactive”.

For the molecule `CC(C)[C@H](C(=O)OC(C#N)c1cccc(Oc2ccccc2)c1)c1ccc(OC(F)F)cc1` (stereo not given in full), the Potency result is “inactive”.

Tested on in another assay: not listed separately
Put plainly: G protein-coupled receptor (GPCR) small molecule agonists, calcium flux assay: HEK293 wild type cell line counter screen (AID 1920065). The conditions noted are these: HEK293 WT calcium flux, fluorescence, agonist mode; series mostly up to 57.6 µM. The procedure, abridged:
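Wild-type HEK293 cells plated 18 h, loaded with calcium dye 1 h at 37 C, then compounds added in agonist mode (ATP as positive control). Kinetic fluorescence Ex/Em 480/540 recorded 3 min at 1 sec intervals; 15 concentrations, triplicate.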
As for `CCCCCCCCP(=O)(O)O`, the Potency entry is “inactive”.

Take `c1ccc2c(c1)CCNC2`: the Potency result was “inactive”.

Turning to `C[C@]12Cc3nonc3C[C@@H]1CC[C@@H]1[C@@H]2CC[C@@]2(C)[C@H]1CC[C@]2(C)O`, the Potency entry was “inactive”.

As to `Nc1cc(Cl)ccc1Cl`, the Potency result was “inactive”.

For `Clc1cccc(N2CCNCC2)c1`, the Potency entry is “inactive”.

Consider `N#Cc1c(Cl)cccc1Cl`, for which the Potency entry is “inactive”.

`COc1ccc(CN2CCNCC2)c(OC)c1OC`: the Potency result was “inactive”.

`CC(Cc1ccccc1)N(C)Cc1ccco1` (stereo not given): the Potency entry is “inactive”.

Turning to `ClCC(Cl)Cl`, the Potency result is “inactive”.

For `CC[C@@H](CO)NC(=O)[C@@H]1C=C2c3cccc4c3c(cn4C)C[C@H]2N(C)C1`, the Potency result is “inactive”.

Regarding `CC1NCCOC1c1ccccc1` (stereo not given), the Potency entry is “inactive”.

Turning to `O=C(Cc1ccccc1)OCCc1ccccc1`, the Potency entry was “inactive”.

`O=C(Cl)c1ccc(Cl)cc1`: the Potency result was “inactive”.

As to `COc1ccc(C(=O)N2CCCC2=O)cc1`, the Potency result is “inactive”.

For `ClCCCN1CCN(c2cccc(Cl)c2)CC1`, the Potency entry is “inactive”.

As to `C=CCC1([C@H](C)CCC)C(=O)NC(=O)NC1=O`, the Potency result was “inactive”.

Consider `ClC(Cl)=C(Cl)Cl`, for which the Potency entry was “inactive”.

Take `CCN(C(C)=O)c1cccc(-c2ccnc3c(C#N)cnn23)c1`: the Potency result is “inactive”.

`CCCN1CCC[C@@H]2Cc3[nH]ncc3C[C@H]21`: the Potency entry was “inactive”.

Regarding `CC#Cc1cc(C)nc(Nc2ccccc2)n1`, the Potency entry was “inactive”.

As to `BrCCCCBr`, the Potency result is “inactive”.

As to `O=c1[nH]oc2c1CCNC2`, the Potency result is “inactive”.

Take `O=C1OC(CCN2CCCCC2)OC1(c1ccccc1)c1ccccc1` (stereo not given): the Potency entry was “inactive”.

In the case of `N[C@@H](Cc1ccc(Oc2cc(I)c(O)c(I)c2)c(I)c1)C(=O)O`, the Potency result was “inactive”.

For the molecule `O=S1(=O)OC(c2cc(Br)c(O)c(Br)c2)(c2cc(Br)c(O)c(Br)c2)c2ccccc21`, the Potency entry was “inactive”.

Consider `[Cl][Sn]([Cl])([Cl])[Cl]`, for which the Potency result was “inactive”.

For the molecule `O=[N+]([O-])c1ccc(CCl)cc1`, the Potency result is “inactive”.

As for `O=C(CCCN1CCC(n2c(=O)[nH]c3ccccc32)CC1)c1ccc(F)cc1`, the Potency entry is “inactive”.

`COc1cc(CC#N)cc(OC)c1OC`: the Potency entry is “inactive”.

As for `CC(C)NCC(O)c1ccc([N+](=O)[O-])cc1` (stereo not given), the Potency result is “inactive”.

Take `CC(C(O)c1ccccc1)N(C)C/C=C/c1ccccc1` (stereo not given): the Potency entry was “inactive”.

In the case of `CC[C@@H](CO)NC(=O)[C@@H]1C=C2c3cccc4[nH]cc(c34)C[C@H]2N(C)C1`, the Potency result was “inactive”.

On to `CC(Cl)(Cl)Cl`, for which the Potency result is “inactive”.

Turning to `CCOC(=O)CC(=O)CCl`, the Potency entry was “inactive”.

As for `CNC(C)Cc1ccccc1OC` (stereo not given), the Potency result was “inactive”.

Regarding `CC(C)NCC(O)c1ccccc1Cl` (stereo not given), the Potency entry was “inactive”.

As for `CCN(CC)CCOC(=O)C(C)(c1ccccc1)c1ccccc1`, the Potency entry was “inactive”.

In the case of `ClCc1cccc(Cl)c1`, the Potency entry was “inactive”.

For `CC1=C2C[C@H]3[C@@H](CC=C4C[C@@H](O)CC[C@@]43C)[C@@H]2CC[C@]12O[C@@H]1C[C@H](C)CN[C@H]1[C@H]2C`, the Potency result is “inactive”.

In the case of `CC(C)[C@H](C(=O)OC(C#N)c1cccc(Oc2ccccc2)c1)c1ccc(OC(F)F)cc1` (stereo not given in full), the Potency entry is “inactive”.
